# Measured values published in PubChem BioAssay AID1434 (Sanford-Burnham Center for Chemical Genomics, 2008).
# In all, about 220,000 compounds went through this assay and about 1,600 (0.73%) were called active.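 How the source made its calls: active means mean inhibition across duplicate retests at 20 µM reaching about 50% (limit read from the data); inactive means the rest, inconclusive results apart.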 The list comes from a sample in which actives are over-represented; it also holds similar structures and randomly drawn compounds.
# Biological target: Runt-related transcription factor 1 (Homo sapiens) + Core-binding factor subunit beta (Homo sapiens) (UniProt Q01196+Q13951)
# Experiment: inhibitors of RUNX1 Runt–CBFb-SMMHC binding, primary screen, biochemical, FRET, Cerulean-Runt, Venus-CBFb-SMMHC, uHTS (AID 1434);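 further: 0% = DMSO wells and 100% = wells with excess untagged CBFb-SMMHC; inhibitors lower the FRET ratio by blocking Runt binding to CBFb-SMMHC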
# Conditions: Cerulean-Runt/Venus-CBFb-SMMHC FRET ratio 530/480, 1 h, at 20 µM, stronger effect = higher value
# Sequence of Runt-related transcription factor 1 (Homo sapiens) + Core-binding factor subunit beta (Homo sapiens) (Q01196 whole entry, looked up): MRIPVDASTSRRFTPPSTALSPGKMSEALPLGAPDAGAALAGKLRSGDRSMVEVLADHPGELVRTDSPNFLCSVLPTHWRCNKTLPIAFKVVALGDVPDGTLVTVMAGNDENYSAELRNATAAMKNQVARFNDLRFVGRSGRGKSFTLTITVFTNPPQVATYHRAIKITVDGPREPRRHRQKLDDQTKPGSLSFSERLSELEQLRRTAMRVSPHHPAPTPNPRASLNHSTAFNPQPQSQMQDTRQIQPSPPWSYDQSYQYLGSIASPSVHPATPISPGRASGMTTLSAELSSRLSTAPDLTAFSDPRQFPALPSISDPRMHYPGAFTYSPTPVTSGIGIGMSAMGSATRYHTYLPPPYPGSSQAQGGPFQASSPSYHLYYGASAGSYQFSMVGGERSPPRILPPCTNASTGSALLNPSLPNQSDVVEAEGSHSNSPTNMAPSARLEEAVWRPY
# Sequence of Runt-related transcription factor 1 (Homo sapiens) + Core-binding factor subunit beta (Homo sapiens) (Q13951 whole entry, looked up): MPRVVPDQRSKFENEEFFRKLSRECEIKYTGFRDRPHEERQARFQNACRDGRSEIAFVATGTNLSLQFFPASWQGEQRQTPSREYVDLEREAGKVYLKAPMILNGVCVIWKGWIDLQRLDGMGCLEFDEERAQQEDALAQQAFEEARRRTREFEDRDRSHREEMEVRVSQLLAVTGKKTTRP
SMILES,inhibition,inhibition (retest duplicate average)
C/C=C/CC1(CC)C(=O)NC(=S)NC1=O,-3.2% (inactive),
CC/C(=N\NC(=O)c1ccccc1O)c1c(O)n(Cc2ccccc2)c(=O)[nH]c1=O,-0.6% (inactive),
CCOC(=O)c1c(N)n(Cc2ccccc2)c2nc3ccccc3nc12,97.2% (active),128%
COc1cc(Cn2c(N)c(C(=O)NCc3ccco3)c3nc4ccccc4nc32)cc(OC)c1OC,34.2% (inactive),
CCOC(=O)C1(CCc2ccccc2)CCN(Cc2ccco2)CC1,-5.4% (inactive),
COc1cc(OC)cc(C2(C#N)CCN(C)CC2)c1,-1.4% (inactive),
O=C(OCCN1CCOCC1)C1(c2ccccc2)CCCC1,-5.6% (inactive),
CCOc1cccc(=NC2CCCCC2)c2c(C)[nH]c(C)c12,-11% (inactive),
CC1(C)C(c2ccccc2)=NC(c2cccnc2)=[N+]1[O-],-6.5% (inactive),
CCOC(=O)c1c(N)n(CCN2CCOCC2)c2nc3ccccc3nc12,69.9% (active),73.1%
